Source: PubChem BioAssay (National Center for Advancing Translational Sciences (NCATS))
AID inh: inhibitors of human activation induced cytidine deaminase | AID deamination FRET fluorescence, UDG-coupled, 4 h | AID 1347428 | 0.32% of 91,000 active | Potency, µM (top dose mostly 115 µM), hits mostly inhibitors; further: nearly all actives have a fitted effect of over 25% in size
Target sequence (Q9GZX7 whole entry, looked up): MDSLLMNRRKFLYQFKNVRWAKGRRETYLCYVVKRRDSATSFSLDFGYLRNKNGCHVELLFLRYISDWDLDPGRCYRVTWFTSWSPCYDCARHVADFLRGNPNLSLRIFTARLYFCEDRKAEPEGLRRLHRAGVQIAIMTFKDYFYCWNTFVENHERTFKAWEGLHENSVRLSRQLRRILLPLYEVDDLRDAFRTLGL
UDG counterscr: blocks uracil-DNA glycosylase in AID counter-screen; FRET deamination/UDG coupled assay, UDG read, 4 h; Potency, µM (doses to about 115 µM), for inactives: at the top dose activity change, negative = inhibition, hits mostly inhibitors; 0.14% of 91,000 active; further: nearly all actives have a fitted effect of over 65% in size
Starred values were filed as active, the others as inactive; i = inactive; ? = inconclusive; [ ] = another dose, or the depositor's remark. Compounds with a hit are over-represented: about 0.4% of the library has one in this group of screens. The call rests on the fitted dose curve; in most records, active means well fitted curve in the direction sought with a large enough effect; inconclusive means small, poorly fitted or top-dose-only effect, or another doubt; inactive means no such curve, though single readings can be large; an effect the other way counts as inactive or inconclusive. On the % scale 0 is the no-effect control and ±100 the full control effect; potency means the concentration at half of the fitted maximal effect.

SMILES	AID inh	UDG counterscr
CCOC(=O)N1CCc2c(sc(NCc3ccc(N(C)C)cc3)c2C(=O)Nc2ccc(OC)cc2)C1	50.1µM*	-28.7%
Cc1ccccc1-c1nn2c(=O)cc(N3CCN(S(=O)(=O)c4ccc(F)cc4)CC3)nc2s1	i	-9.9%
CCOc1ncccc1CNC(=O)C1CCCN1S(C)(=O)=O (stereo not drawn)	i	-3.3%
CCCCCSc1nc2sc3c(c2c(=O)n1-c1ccccc1)CCN(C(C)=O)C3	25.1µM*	-21.9%
CCn1cc(C(=O)NCCc2ccc(OC)c(OC)c2)c(=O)c2cc(S(=O)(=O)N(C)C3CCCCC3)ccc21	15.8µM*	-22.8%
CCCN(C(=O)CCc1nc(-c2ccc(OC)cc2)no1)c1ccccc1F	39.8µM*	-17.4%
CCOc1ccc(OCCOC(=O)CCC(=O)c2ccc(F)cc2)cc1	i	5.9%
COc1ccc(C(=O)N2N=C(c3ccsc3)CC2c2ccc3nccnc3c2)cc1 (stereo not drawn)	?	-6.4%
Cc1ccc2nc(SCC(=O)Nc3sc4c(c3C#N)CCCC4)[nH]c2c1	i	7.3%
C(=Nc1ccccc1)c1ccccc1OCc1ccccc1	i	-6.4%
Clc1ccccc1-c1nc(N2CCCCC2)c2ccccc2n1	i	-4.5%
Cc1noc2ncnc(Nc3ccc(F)cc3)c12	i	-12.7%
CCCCNC(=O)c1cc(-c2ccc(C)o2)nc2ccccc12	i	4.9%
CC(C)CCNC(=O)c1ccc(CNC(N)=O)cc1	i	-6.7%
Cc1nc(-c2ccncc2)[nH]c(=O)c1CC(=O)N(C)C1CCCCC1	28.2µM*	2.5%
Cn1c(COc2ccccc2Cl)nnc1SCCOc1ccc(Br)cc1	i	-4.8%
O=C(Cc1n[nH]c(=O)c2ccccc12)Nc1ccc(S(=O)(=O)N2CCCC2)cc1	39.8µM*	-18.9%
CCN1CCN(c2ccc(NC(=O)c3ccc(Cl)c(S(=O)(=O)N(CC)CC)c3)cc2)CC1	i	1.2%
O=C(C1CC1)N(Cc1ccc2c(c1)CN(S(=O)(=O)c1cc(F)cc(F)c1)CCO2)c1ccccc1	i	-4.0%
CC(=O)N1CCN(c2ncnc3c2c(-c2ccccc2)cn3-c2cccc(C)c2)CC1	?	79.4µM*
NNc1cccc(S(=O)(=O)c2cccc(NN)c2)c1	?	44.7µM*
CN1CCN(c2nc3c(S(=O)(=O)c4ccc(Cl)cc4)nnn3c3ccsc23)CC1	?	-15.5%
COCCn1cnc2c1c(=O)n(CC(=O)OCc1cc(C)cc(C)c1)c(=O)n2Cc1ccccc1	i	3.9%
COc1ccc2c(c1)c(C(C(=O)O)N1CCC(C(=O)O)CC1)cn2CC(=O)O (stereo not drawn)	i	-5.9%
CCOc1ccc(-n2c(Cc3ccccc3)nnc2SCc2nc(-c3ccccc3OC)no2)cc1	?	-18.9%
SMILES	AID inh	UDG counterscr
CC(C)(C)c1[nH]c2c(F)cc(F)cc2c1C=O	i	-1.9%
COc1ccc(C2CC(=O)Nc3c(-c4ccccc4)nsc32)cc1OC (stereo not drawn)	i	-2.2%
CN(C(=O)c1ccc(N)cc1)C1CCCCC1	i	-1.3%
Cc1nn2c(=O)cc(COC(=O)c3ccc(NC(=O)C4CCCCC4)cc3)nc2s1	44.7µM*	-13.7%
COc1ccc(S(=O)(=O)N(CC(=O)Nc2cc(C)cc(C)c2)c2ccc(Cl)cc2)cc1	i	-0.8%
CSc1nccc(-c2cccs2)n1	i	5.6%
O=C(O)c1cc2sc3ccccc3c2s1	i	5.5%
CCOC(=O)c1ccc(NC(=O)COC(=O)c2cn(CC)c3nc(C)ccc3c2=O)cc1	i	-0.4%
Cc1ccc(CN2CCC(CNc3ncnc4onc(-c5ccc(Cl)cc5)c34)CC2)cc1	i	1.5%
Cc1cccn2c(=O)c3cc(C(=O)N(Cc4ccccc4)C(C)C)sc3nc12	79.4µM*	0.0%
COC(=O)/C(C#N)=C/c1ccc(-c2c(Cl)cc(Cl)cc2Cl)o1	i	1.8%
O=C(O)c1csc2c1sc1ccccc12	i	7.7%
Cc1cccc(NC(=O)CN(C)S(=O)(=O)c2ccc3c(c2)c(=O)n(C)c(=O)n3C)c1	i	-4.6%
CC(C)(C)OC(=O)N1CCC(c2c(C(=O)N3CCC(c4ccccc4)C3)cnn2-c2cccc(Cl)c2)CC1 (stereo not drawn)	39.8µM*	?
Cc1ccc(/C(C#N)=C\c2cccn2C)cc1	i	-14.5%
CCOc1ccccc1Oc1coc2cc(OC(=O)c3ccccc3)ccc2c1=O	i	-11.2%
COc1ccc(S(=O)(=O)N(CC(=O)NC(C)c2ccccc2)c2ccc(C)cc2)cc1OC (stereo not drawn)	44.7µM*	?
Cc1cc(C(=O)CSc2nnc(COc3ccccc3)n2CCC(C)C)c(C)n1Cc1ccc(F)cc1	i	-3.2%
Cc1ccc(C)c(C(=O)CCC(=O)N2CCc3sccc3C2c2cccs2)c1 (stereo not drawn)	i	-6.3%
COc1ccc(CNC(=O)Nc2ccc3c(c2)N(C)C(=O)c2ccccc2S3)cc1OC	89.1µM*	3.6%[57.5 µM]
N#C/C(=C\c1ccnc2ccccc12)c1nc2ccccc2s1	?	79.4µM*
Cc1ccc(C(C)NC(=O)Nc2ccc(Cl)cc2F)c(C)c1 (stereo not drawn)	14.1µM*	0.6%
COc1ccccc1OCCSc1nc(-c2ccc(C(C)(C)C)cc2)nc2cc(=O)[nH]n12	79.4µM*	-27.3%
Cc1ccc(-n2c(SCc3nc(-c4ccccc4C)no3)nnc2-c2ccncc2)cc1C	31.6µM*	?
Cc1ccc2nc(/C(C#N)=C/c3cc(Br)ccc3OC(C)C)[nH]c2c1	i	-1.7%
SMILES	AID inh	UDG counterscr
COCCCNC(=O)c1oc2c(c1C)-c1nn(Cc3ccc(Cl)cc3)cc1CC2	i	-13.8%[57.5 µM]
FC(F)(F)c1cccc(-n2nnnc2C2(N3CCOCC3)CCCC2)c1	i	89.1µM*
COCCOc1ccc(NC(=O)CC(C)(C)C)cc1	i	-3.9%
C=C(Cl)COC(=O)c1ccc2c(c1)NC(=O)C(C)S2 (stereo not drawn)	i	-14.2%
COc1ccccc1CNC(=O)c1cccc(S(=O)(=O)N2CCc3ccccc3C2)c1	i	-2.5%
COc1cc(OC)cc(C(=O)Nc2ccc3nc(N4CCC(C)CC4)cc(C)c3c2)c1	39.8µM*	?
CCCCc1nc(CN2CCN(c3cccc(F)c3C#N)CC2)no1	?	89.1µM*
COc1ccccc1C(=O)Oc1c(Sc2ccccc2)c(C)nn1-c1ccccc1	44.7µM*	?
Cn1c(NCc2ccccc2Cl)nc2c1c(=O)n(Cc1ccccc1F)c(=O)n2C	i	-4.9%
O=C(NCC(c1cccnc1)N1CCc2ccccc21)c1ccc(Cl)cc1 (stereo not drawn)	?	-11.5%
Cc1occc1-c1nc(-c2ccccc2)no1	i	5.5%
O=c1cc(-c2cc3ccccc3o2)c2cc3c(cc2o1)CCCC3	i	12.6%
CCOc1ccc(CCNC(=O)c2nc(-c3cccc(F)c3)n3c2CCCCC3)cc1OCC	17.8µM*	?
[N-]=[N+]=Nc1ccc(C(=O)CSC[C@H](NC(=O)CC[C@H](N)C(=O)O)C(=O)NCC(=O)O)cc1	89.1µM*	-6.0%
O=C(Cn1c(=O)c2c(ncn2C2CCCC2)n(Cc2ccccc2)c1=O)N1CCCC1	i	-4.1%
Cc1cc(C)c2c(-n3cccc3)c(C(=O)NCC(C)c3ccccc3)sc2n1 (stereo not drawn)	?	-10.2%
